Assay outcomes: PubChem BioAssay, National Center for Advancing Translational Sciences (NCATS)
CHX counter: counter-screen hit for Shiga toxin inhibitors, cycloheximide | cell reporter, cycloheximide protein synthesis inhibition counterscreen | max response, % | actives 12% (n = 300,000); in the data active means max response mostly above about 13%, no sharp cut-off; inactive means mostly below about 14%; further: read at 38.3 µM for the half of the compounds with a filed dose; 0% is about no effect
Shiga toxin inh: inhibitors of Shiga toxin in Vero cells; Vero cells, Shiga toxin protein synthesis inhibition reporter; inhibition, % at 38.7 µM; actives 9.2% (n = 290,000); in the data active means inhibition mostly above about 28%, no sharp cut-off; inactive means mostly below about 43%; further: 0% is about no effect
NS1 inh: influenza NS1 inhibition. Potency, µM (series often up to 46.1 µM), for the others: at the top dose activity, positive = more growth. actives 0.4% (n = 270,000). AID 2326; further: potency means the concentration at half of the fitted maximal effect; actives are rising curves; nearly all actives have a fitted effect of over 50% in size
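A cell-based growth assay was used: compounds that relieve NS1-induced slow growth of budding yeast raise OD600. Assay medium was yeast nitrogen base with ammonium sulphate and -URA supplement, pH 6.0, with 2% galactose.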
SARS PLP yeast: SARS-CoV PLP inhibition in yeast; S. cerevisiae expressing SARS-CoV PLpro, growth rescue; Potency, µM (series often up to 32.9 µM), for the others: top-dose activity, positive = growth rescue, hits mostly activators; actives 0.19% (n = 330,000); further: potency means the concentration at half of the fitted maximal effect; 0% is about no effect; nearly all actives have a fitted effect of over 55% in size
An asterisk follows results filed as active; ? = inconclusive; . = no result shown; + = active, no number. This is a sample that favours compounds with a hit; in the whole collection about 12% have one here. Unless noted, the call rests on the fitted dose curve.

SMILES	CHX counter	Shiga toxin inh	NS1 inh	SARS PLP yeast
O=C(c1cc(-c2ccc3c(c2)OCO3)on1)N1CCOCC1	20*	+	-3%	-4%
Cn1nnc(NC(=S)NC(=O)c2cccc3c(Cl)cccc23)n1	15	-5	-18%	5%
CCC(=O)c1cc(-c2nc3ccccc3n2C)n(C)c1	1	13	-7%	-5%
CCNc1nc(N)nc(Oc2ccc(C(=O)OC)cc2)n1	26*	74*	-5%	1%
O=C(Nc1ccc2[nH]ncc2c1)c1ccc(F)cc1	19*	55*	-7%	0%
COc1cccc(CNC(=O)CCC2CCCN(C(=O)c3ccoc3)C2)c1 (centres undefined)	-3	-1	2%	-1%
CC1(C)OC(c2ccccc2)=C/C(=C/C=C2C(=O)NC(=O)NC2=O)O1	5	20	.	-5%
CCc1ccc(Nc2ncc3c(n2)CC(C)CC3=O)cc1 (centres undefined)	47*	96*	1%	0%
O=C(NCCc1ccccc1Cl)C1CCC(=O)N(CC2CCCCC2)C1 (centres undefined)	11	-7	-18%	-2%
CCn1c(C(=O)NC2CCC(C)CC2)cc2sccc21 (centres undefined)	38*	73*	3%	-3%
Cc1cccc(-c2ncc(S(=O)(=O)C(C)(C)C)c(N)n2)c1	11*	30	-1%	0%
Nn1c(SCc2nc3ccccn3c2Br)nnc1-c1cccnc1	-1	-11	-7%	1%
CCCCN(C(=O)CSCc1c(C)noc1C)c1c(N)n(CCCC)c(=O)[nH]c1=O	.	.	.	2%
CC(N=C1NS(=O)(=O)c2ccccc21)C(=O)NCc1ccc2c(c1)OCO2 (centres undefined)	-3	-7	6%	-5%
CCCSc1nc(NCc2ccco2)c2c3c(sc2n1)COC(C)(C)C3	26	46*	19%	-27%
Cc1ccc(/C=N/Nc2cccc(C(=O)O)c2)s1	86*	126*	11%	4%
COc1ccc(NC(=S)NNC(=O)COc2ccc(Cl)cc2Cl)cc1	0	-7	17%	-16%
O=C(N/N=C/c1ccc[nH]1)c1c[nH]c2ccccc12	52*	111*	16%	1%
O=C(COc1ccccc1Cl)NC(=S)N1CCc2ccccc21	50*	57	-16%	0%
O=C(CCCN1C(=O)/C(=C/c2ccccc2)SC1=S)Nc1cccc(O)c1	12	21*	.	-3%
Cc1cccc(-c2n[nH]c([N+](=O)[O-])n2)c1	14	-3	-2%	3%
CCOc1ccc(-c2c(C(=O)N/N=C/c3c[nH]c4ccccc34)nnn2-c2nonc2N)cc1	8	-6	-11%	-3%
Cc1ccc(-c2cc(C(=O)N3CCCc4ccccc43)no2)cc1	31*	98*	-43%	-3%
COc1ccccc1N/C(=N/S(=O)(=O)c1ccc(Cl)cc1)c1ccccc1	-2	-4	-15%	-12%
CCOC(=O)CC(=O)Nc1cc(Cl)ccc1O	5	-7	-8%	-8%
SMILES	CHX counter	Shiga toxin inh	NS1 inh	SARS PLP yeast
O=C(NCCN1CCOCC1)Nc1ccc(Cl)cc1	13*	22	5%	-1%
Cn1c(N)c(C(=O)CSc2nn(-c3ccc(F)cc3)c(=S)s2)c(=O)n(C)c1=O	.	.	.	0%
O=C(CNC(=O)c1ccc(Cl)cc1)OCC(=O)c1ccc2c(c1)OCCO2	45*	37	-5%	13%
O=c1c(-c2ccc3c(c2)OCCO3)coc2cc(OC3OC(CO)C(O)C(O)C3O)ccc12 (centres undefined)	40*	54*	8%	1%
O=C(Nc1ncc(Cc2ccccc2)s1)C1CCCO1 (centres undefined)	34*	63*	-11%	-24%
Cc1ccccc1C(=O)Nc1ccc(N2CCCC2)cc1	35*	57*	-2%	-2%
NC(=O)COC(=O)c1ccc2noc(-c3ccccc3)c2c1	57*	81*	4%	0%
NC(=O)C1CCN(c2ccc(S(=O)(=O)N3CCCCC3)cc2[N+](=O)[O-])CC1	.	.	.	-14%
CCOC(=O)N1CCN(C(=O)c2ccc3ccccc3c2)CC1	-3	-7	12%	2%
O=C(Nc1nccs1)c1ccc2ccccc2n1	45*	120*	5%	-2%
Cc1sc(N/N=C/c2cccnc2)nc1-c1ccccc1	25*	48*	11%	5%
CCc1ccc2oc(C(=O)NCc3ccncc3)c(C)c2c1	22*	50*	-6%	-27%
O=[N+]([O-])c1ccccc1OCc1nc(-c2cccs2)no1	61*	179*	.	-1%
COc1ccc(/C=N/Nc2ccccn2)cc1O	46*	70*	-4%	3%
COc1ccccc1/C=N/N1C(=O)c2cccc3cccc(c23)C1=O	-4	-16	.	-1%
Cc1cc(Cl)ccc1OCc1cn2cccnc2n1	51*	84*	.	-2%
C/C(=N/Nc1nc(-c2ccc(Cl)cc2)cs1)c1cccs1	14	47	3%	-3%
